MBNL1-CUG inh = blocks human MBNL1 binding to CUG repeat RNA | TR-FRET MBNL1-His/biotin-(CUG)12 binding, 665/545 ratio | Q9NR56 | Potency, µM (series often up to 57.5 µM), without a hit: top-dose activity change, negative = inhibition, actives largely listed as inhibitors | 280,000 compounds, 0.036% hits | AID 2675; active means well fitted inhibition curve with a large enough effect in the signal ratio, with a control signal flat, not every such curve was filed as active; inconclusive means small, poorly fitted or top-dose-only effect, or effect the other way, or a change in a side signal; inactive means no such curve, though single readings can be large or run the other way; the % refers to the signal ratio; further: potency means the concentration at half of the fitted maximal effect; on the % scale 0 is the no-effect control and ±100 the full control effect
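TR-FRET between His-tagged MBNL1 and biotin-(CUG)12 RNA, detected with Tb anti-His antibody (0.055 ng/ul) and streptavidin-XL665 (5 nM), 60 min at room temperature. Compounds titrated 92 nM to 58 uM; 665/545 nm ratio normalized to buffer and complex controls.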
CBFb RUNX1 block = inhibitors of human CBF-beta and RUNX1 interaction; Q01196+Q13951; AlphaScreen CBFb-His/RUNX1-biotin binding, biochemical; Potency, µM (series often up to 59.8 µM), without a hit: top-dose activity, negative = inhibition, usual class: inhibitors; 230,000 tested, under 10 active; AID 1477; further: % of control where 0% means no effect
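Inhibition was taken as any reduction in AlphaScreen signal from the CBF-beta–RUNX1 pair (His and biotin tags, 30 nM each), measured after compound (15 min) and bead (90 min) incubations at room temperature.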
L3MBTL1 block = inhibitors of human L3MBTL1; AlphaScreen L3MBTL1–H3K9me1 peptide binding; Q9Y468; Potency, µM (doses to about 57.1 µM), for inactives: at the highest dose activity, negative = inhibition, actives largely listed as inhibitors; 230,000 compounds, 0.66% hits; further: potency means the concentration at half of the fitted maximal effect; on the % scale 0 is the no-effect control and ±100 the full control effect; nearly all actives have a fitted effect of over 60% in size
Target sequence (Q9Y468 whole entry, looked up): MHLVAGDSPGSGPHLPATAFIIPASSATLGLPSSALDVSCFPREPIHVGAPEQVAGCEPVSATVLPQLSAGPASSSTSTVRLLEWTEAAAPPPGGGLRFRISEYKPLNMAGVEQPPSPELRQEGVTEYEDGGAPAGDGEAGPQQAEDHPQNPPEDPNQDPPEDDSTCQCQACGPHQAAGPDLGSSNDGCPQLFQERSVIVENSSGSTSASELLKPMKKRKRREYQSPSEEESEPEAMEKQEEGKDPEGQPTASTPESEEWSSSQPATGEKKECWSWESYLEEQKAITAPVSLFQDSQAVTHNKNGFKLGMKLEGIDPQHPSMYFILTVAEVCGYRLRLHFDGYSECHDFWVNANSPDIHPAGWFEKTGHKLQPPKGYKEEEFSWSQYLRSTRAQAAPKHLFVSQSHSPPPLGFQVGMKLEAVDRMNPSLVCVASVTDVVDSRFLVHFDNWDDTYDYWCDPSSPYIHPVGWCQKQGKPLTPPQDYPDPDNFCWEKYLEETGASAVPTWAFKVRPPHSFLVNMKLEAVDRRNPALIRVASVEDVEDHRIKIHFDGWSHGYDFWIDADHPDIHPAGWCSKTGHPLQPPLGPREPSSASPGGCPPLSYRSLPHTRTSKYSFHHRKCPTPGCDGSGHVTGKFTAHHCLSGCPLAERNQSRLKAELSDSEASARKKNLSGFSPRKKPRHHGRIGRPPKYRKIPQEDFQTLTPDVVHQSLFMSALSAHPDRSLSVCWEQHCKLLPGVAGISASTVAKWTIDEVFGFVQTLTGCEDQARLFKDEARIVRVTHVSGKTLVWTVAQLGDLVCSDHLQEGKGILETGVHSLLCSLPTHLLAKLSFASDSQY
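L3MBTL1 (50 nM) pre-complexed 30 min with biotinylated H3(1-15)K9me1 peptide (75 nM), then compounds added for 30 min at room temperature; AlphaScreen streptavidin donor/nickel chelate acceptor beads (10 ug/mL final) read after 30 min dark incubation.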
Six1-Eya2 blk = Six1/Eya2 interaction inhibition; Q15475+O00167; AlphaScreen GST-Six1/His-Eya2 binding, biochemical; hits give low values; activity change, % (no concentration beside the values); 360,000 compounds, 0.56% hits; AID 651725; in the data active means activity change below about -65%; inconclusive means mostly about -30% to -63%; further: on the % scale 0 is the no-effect control and ±100 the full control effect
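AlphaScreen luminescence read after one hour at 37 °C in darkness. Pin-transferred compounds met GST-Six1 and His-Eya2 protein (5X stock 250 nM/500 nM) plus glutathione donor and Ni-chelate acceptor beads (5X, 50 ug/mL).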
Eya2 inh = blocks the phosphatase activity of human Eya2; O00167; recombinant Eya2, OMFP fluorescence dephosphorylation (OMFP is methylfluorescein phosphate); Potency, µM (doses to about 76.9 µM), inactives show at the top dose activity, negative = inhibition, usual class: inhibitors; 330,000 compounds, 0.006% hits; AID 488837; further: potency means the concentration at half of the fitted maximal effect; on the % scale 0 is the no-effect control and ±100 the full control effect
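Eya2 (0.2 uM) preincubated 10 min at ambient with compound, then OMFP substrate added at 50 uM; 10 min reaction in 50 mM HEPES pH 7.5, 50 mM NaCl, 5 uM MgCl2, 0.05% BSA, 1 mM DTT. Fluorescence read at Ex 485/Em 525 nm.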
CtBP-E1A blk = blocks the CtBP interaction with E1A; AlphaScreen GST-E1A/His-CtBP binding, 1536-well; hits give low values; activity change, % (concentration not given with the values); 340,000 compounds, 0.49% hits; AID 651724; in the data active means activity change below about -65%; inconclusive means mostly about -30% to -63%; further: on the % scale 0 is the no-effect control and ±100 the full control effect
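GST-E1A and His-tagged CtBP (125 nM each as 5X stock) were preincubated with pin-transferred compound for 2 h at 37 °C in the dark, then glutathione donor and nickel acceptor beads were added for 1 h before AlphaScreen reading.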
An asterisk follows results filed as active; [ ] = another dose, or the depositor's remark. Sampled rows, rich in hits. Any-hit rate of the full collection: about 0.89%. Unless noted, the call rests on the fitted dose curve; in most records, active means well fitted curve in the direction sought with a large enough effect; inconclusive means small, poorly fitted or top-dose-only effect, or another doubt; inactive means no such curve, though single readings can be large; an effect the other way counts as inactive or inconclusive.

COc1cc(/C=C/c2sc3ccccc3[n+]2CCCS(=O)(=O)[O-])ccc1O was read as MBNL1-CUG inh inconclusive, CBFb RUNX1 block 3%, L3MBTL1 block 28µM*, Six1-Eya2 blk -11, Eya2 inh 4% and CtBP-E1A blk -5.
`Cc1cc2nc3s/c(=C/c4ccc(-c5ccccc5C(=O)O)o4)c(=O)n3c2cc1C` gave MBNL1-CUG inh 9%, Six1-Eya2 blk inconclusive and Eya2 inh 3%.
O=CN/C=C/c1cc(O)ccc1O was read as MBNL1-CUG inh 15%, L3MBTL1 block 16µM*, Six1-Eya2 blk -17, Eya2 inh 11% and CtBP-E1A blk -7.
Screening c1ccc2c3c(cc(N4CCOCC4)c2c1)OC1(N2CCOCC2)CCCCC1O3 (stereo not drawn) returned MBNL1-CUG inh 14%, CBFb RUNX1 block 3%, L3MBTL1 block 28µM*, Six1-Eya2 blk -8, Eya2 inh -3% and CtBP-E1A blk 11.
Screening CC(C)(c1cc(Br)c(OCC(Br)CBr)c(Br)c1)c1cc(Br)c(OCC(Br)CBr)c(Br)c1 (stereo not drawn) returned CBFb RUNX1 block -5%[21.7 µM].
`O=C(Cc1cccc2ccccc12)N/N=C/c1ccc(OC(=O)/C=C/c2ccco2)cc1` gave MBNL1-CUG inh -2%, CBFb RUNX1 block -22%, L3MBTL1 block 25µM*, Six1-Eya2 blk inconclusive, Eya2 inh 2% and CtBP-E1A blk inconclusive.
CN(C)c1ccc2cc(S(=O)(=O)O)cc(O)c2c1 was read as Six1-Eya2 blk -73* and CtBP-E1A blk inconclusive.
For CCCCC(=O)NC(c1ccc(C(C)C)cc1)c1ccc2cccnc2c1O (stereo not drawn) the results were MBNL1-CUG inh 4%, L3MBTL1 block 0%, Six1-Eya2 blk -24, Eya2 inh -3% and CtBP-E1A blk -22.
`COCCn1c(N)c(Sc2ccc([N+](=O)[O-])cc2)c(=O)[nH]c1=O` gave MBNL1-CUG inh inconclusive, CBFb RUNX1 block 6%, L3MBTL1 block 1%[11.4 µM], Six1-Eya2 blk 15, Eya2 inh 8% and CtBP-E1A blk 7.
COc1cc(NCCCC(C)N)c2ncccc2c1 (stereo not drawn) was read as MBNL1-CUG inh inconclusive, L3MBTL1 block -17%, Six1-Eya2 blk inconclusive, Eya2 inh 11% and CtBP-E1A blk -70*.
COc1ccccc1OCCNC(=O)CN1C(=O)NC2(CCCC2)C1=O was read as L3MBTL1 block 3%, Six1-Eya2 blk 0, Eya2 inh 8% and CtBP-E1A blk -4.
`C[C@H](NC(=O)c1ccco1)C(=O)Nc1nc(-c2ccccn2)cs1` gave Six1-Eya2 blk -89* and CtBP-E1A blk -89*.
Screening COc1cccc(CNc2ccc(N3CCC(C)CC3)cc2)c1OC returned MBNL1-CUG inh -1%, CBFb RUNX1 block inconclusive, L3MBTL1 block inconclusive, Six1-Eya2 blk -72*, Eya2 inh -8% and CtBP-E1A blk -70*.
`N#Cc1ccccc1OCC(=O)NC(=O)NC1CCS(=O)(=O)C1` (stereo not drawn) gave L3MBTL1 block 0%, Six1-Eya2 blk 1, Eya2 inh 11% and CtBP-E1A blk 13.
For CCOC(=O)N1CCN(Cc2cc(Cl)c3cccnc3c2O)CC1 the results were MBNL1-CUG inh inconclusive, CBFb RUNX1 block 1%, L3MBTL1 block -89%, Six1-Eya2 blk -78*, Eya2 inh inconclusive and CtBP-E1A blk -91*.
`O=C(N/N=C/C(Cl)=C/c1ccc([N+](=O)[O-])cc1)C(=O)Nc1cccc(C(=O)O)c1` gave CBFb RUNX1 block -4%, L3MBTL1 block -23%, Six1-Eya2 blk inconclusive, Eya2 inh -6% and CtBP-E1A blk -92*.
`Cc1ccc(C(=O)NC(=S)NNC(=O)c2ccccc2O)cc1` gave MBNL1-CUG inh 5%, Six1-Eya2 blk -88*, Eya2 inh 1% and CtBP-E1A blk -2.
For Cc1ccc(S(=O)(=O)Nc2cccc3cccnc23)cc1 the results were MBNL1-CUG inh 30%, CBFb RUNX1 block 13%, Six1-Eya2 blk -71*, Eya2 inh 0% and CtBP-E1A blk inconclusive.
`Oc1c(CN2CCOCC2)cc(COCc2ccccc2)c2cccnc12` gave MBNL1-CUG inh 25%, L3MBTL1 block inconclusive, Six1-Eya2 blk -92*, Eya2 inh -1% and CtBP-E1A blk -88*.
`CC(=O)NC(c1cccs1)c1cc(Cl)c2ccccc2c1O` (stereo not drawn) gave L3MBTL1 block -12% and Eya2 inh -17%.
`Oc1ccccc1N=Nc1ccccc1O` gave MBNL1-CUG inh 31%, Six1-Eya2 blk -86* and Eya2 inh -9%.
Screening COc1ccc(NC(=O)CC(C)n2ccnc2)cc1 (stereo not drawn) returned MBNL1-CUG inh -3%, Six1-Eya2 blk -2, Eya2 inh 3% and CtBP-E1A blk -8.
Screening O=C(CCN1C(=O)C2CCCCC2C1=O)N1CCN(S(=O)(=O)c2ccccc2)CC1 (stereo not drawn) returned L3MBTL1 block 3%, Six1-Eya2 blk 1, Eya2 inh 2% and CtBP-E1A blk 5.
O=C1C(Nc2ccccc2)=C/C(=N/S(=O)(=O)c2cccs2)c2ccccc21 was read as MBNL1-CUG inh inconclusive, L3MBTL1 block 6.3µM*, Six1-Eya2 blk -86*, Eya2 inh -7% and CtBP-E1A blk inconclusive.
Cc1[nH]c2ccccc2c1CCNC(=O)c1ccc2c(c1[N+](=O)[O-])C(=O)c1ccccc1C2=O was read as MBNL1-CUG inh inconclusive, CBFb RUNX1 block -18%, L3MBTL1 block 0%, Six1-Eya2 blk -73*, Eya2 inh 3% and CtBP-E1A blk 11.
Screening COc1ccc(C2=C(C)C(N3CCN(C(=O)c4ccco4)CC3)=NS2(=O)=O)cc1 returned MBNL1-CUG inh 19%, Six1-Eya2 blk 0, Eya2 inh 4% and CtBP-E1A blk 4.
`CN(C)CC1C2CCC(C2)C1O` (stereo not drawn) gave Six1-Eya2 blk 0 and CtBP-E1A blk 7.
`Cc1cc(C)c(NC(=O)CSc2nnc(-c3ccccn3)n2N)c(Cl)c1` gave MBNL1-CUG inh -3%, CBFb RUNX1 block -27%, L3MBTL1 block 28µM*, Six1-Eya2 blk inconclusive, Eya2 inh 7% and CtBP-E1A blk inconclusive.
Screening CC(=O)Oc1ccc2c(=O)c(/C=N/c3cc(=O)[nH]c(=S)[nH]3)coc2c1 returned CBFb RUNX1 block 4%, L3MBTL1 block -13%, Six1-Eya2 blk -75*, Eya2 inh -17% and CtBP-E1A blk -4.
Screening Cc1ccc(CN(C(=O)COc2ccc(Br)cc2)C2CCS(=O)(=O)C2)o1 (stereo not drawn) returned MBNL1-CUG inh 12%, Six1-Eya2 blk -1, Eya2 inh 4% and CtBP-E1A blk 1.
